# Sampled rows, rich in hits. Any-hit rate of the full collection: about 1.9%.
# MsrA inh = bovine MsrA enzyme inhibitors, primary screen, biochemical, absorbance, HTS. purified bovine MsrA, absorbance read-out. Methionine sulfoxide reductase A (Bos taurus). actives 0.75% (n = 360,000). inhibition, % at 15.5 µM. AID 651718, 2012; in the data active means inhibition above about 4.5%;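 further: 0% = vehicle wells with enzyme and 100% = reference inhibitor wells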
# PLCb3 inh = human PLC-beta3 inhibitors, primary screen, biochemical, fluorescence; actives 0.18% (n = 370,000); Purified PLC-beta3, fluorogenic substrate; 1-phosphatidylinositol 4,5-bisphosphate phosphodiesterase beta-3 (Homo sapiens), Q01970; inhibition, % at 12.2 µM; in the data active means inhibition above about 11%;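 further: 0% = median of compound wells on plate and 100% = full blocker control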
# PLCg1 inh = PLC-gamma1 enzyme inhibitors, primary screen, biochemical, fluorescence, purified enzyme; fluorogenic substrate; inhibition, % at 12.2 µM; actives 0.84% (n = 370,000); AID 720700, 2013; 1-phosphatidylinositol 4,5-bisphosphate phosphodiesterase gamma-1 (Homo sapiens), P19174
# Target sequence (P19174 whole entry, looked up): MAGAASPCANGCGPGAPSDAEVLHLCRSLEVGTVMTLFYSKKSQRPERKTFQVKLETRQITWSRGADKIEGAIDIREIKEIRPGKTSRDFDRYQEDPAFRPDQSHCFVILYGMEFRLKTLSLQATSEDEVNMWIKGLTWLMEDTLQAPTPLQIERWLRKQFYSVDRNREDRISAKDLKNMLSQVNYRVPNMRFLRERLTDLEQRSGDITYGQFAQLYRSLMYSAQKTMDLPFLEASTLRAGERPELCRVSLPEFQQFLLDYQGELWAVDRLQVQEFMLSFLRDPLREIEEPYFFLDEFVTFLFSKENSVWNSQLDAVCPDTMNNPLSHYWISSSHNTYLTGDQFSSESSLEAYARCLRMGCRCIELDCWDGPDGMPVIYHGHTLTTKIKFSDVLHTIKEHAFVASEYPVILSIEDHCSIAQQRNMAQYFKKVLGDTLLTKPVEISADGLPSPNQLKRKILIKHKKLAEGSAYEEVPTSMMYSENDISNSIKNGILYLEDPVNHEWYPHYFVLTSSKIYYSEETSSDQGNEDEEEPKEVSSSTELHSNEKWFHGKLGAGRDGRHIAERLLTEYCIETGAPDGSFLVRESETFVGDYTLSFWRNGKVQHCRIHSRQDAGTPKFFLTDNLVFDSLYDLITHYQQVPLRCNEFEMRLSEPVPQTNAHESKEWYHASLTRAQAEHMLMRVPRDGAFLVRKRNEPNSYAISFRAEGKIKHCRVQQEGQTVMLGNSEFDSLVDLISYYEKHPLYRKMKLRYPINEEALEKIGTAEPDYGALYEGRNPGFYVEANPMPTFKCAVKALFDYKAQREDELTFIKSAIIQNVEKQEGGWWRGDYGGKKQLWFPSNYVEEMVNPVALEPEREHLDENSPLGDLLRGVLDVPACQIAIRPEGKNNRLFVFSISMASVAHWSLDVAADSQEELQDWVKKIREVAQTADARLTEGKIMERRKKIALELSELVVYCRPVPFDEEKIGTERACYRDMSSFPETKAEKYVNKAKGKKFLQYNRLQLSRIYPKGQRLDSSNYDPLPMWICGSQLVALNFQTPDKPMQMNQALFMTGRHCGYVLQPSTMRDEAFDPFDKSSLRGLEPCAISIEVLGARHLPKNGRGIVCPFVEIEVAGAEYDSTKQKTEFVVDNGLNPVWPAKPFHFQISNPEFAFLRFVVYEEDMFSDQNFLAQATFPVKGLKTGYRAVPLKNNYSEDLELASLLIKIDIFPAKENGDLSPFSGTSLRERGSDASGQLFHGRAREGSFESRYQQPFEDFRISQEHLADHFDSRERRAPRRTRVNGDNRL
# MsrA act = bovine MsrA enzyme activators, primary screen, biochemical, absorbance, HTS. Methionine sulfoxide reductase A (Bos taurus). purified bovine MsrA, absorbance read-out. activation, % at 10.6 µM. actives 0.3% (n = 360,000); in the data active means activation above about 7.5%;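 further: 0% = vehicle and 100% = reference activator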
# PLCgamma1 ctr = PLC-gamma1 enzyme inhibitors, counter-screen for PLC-beta3 inhibitor project, biochemical, fluorescence; actives 3.1% (n = 3,300); shares compounds with PLCg1 inh; purified PLC-gamma1, fluorogenic substrate; inhibition, % at 12.3 µM
# PLCbeta3 conf = PLC-beta3 inhibitor confirmation, biochemical, fluorescence, purified enzyme; shares compounds with PLCg1 inh; fluorogenic substrate fluorescence; inhibition, % at 12.3 µM; actives 1% (n = 3,300); AID 743261, 2014; in the data active means inhibition above about 11%
# Starred values were filed as active, the others as inactive; . = not tested or not shown. Unless noted, no stated cut-off is given here; in the data, active means inhibition above about 9.5%; inactive means the rest.
SMILES,MsrA inh,PLCb3 inh,PLCg1 inh,MsrA act,PLCgamma1 ctr,PLCbeta3 conf
CN1C(=O)CSC1=NC12CC3CC(CC(C3)C1)C2,0.3,4.3,10.7*,-1.3,-10.2,-3.4
CCCCCn1c(C)c(CC(=O)Nc2ccc(Oc3cccnc3)c(C)c2)c2ccccc21,1.0,-10.3,-7.0,.,.,.
CCOc1ccccc1Nc1nc(N)nc(CN(C)C2CCCCC2)n1,0.2,12.3*,6.4,-3.8,9.3,5.3
O=C(Nc1ccccc1[N+](=O)[O-])NC1CCCCN(Cc2cccc(Cl)c2)C1=O (stereo unspecified),.,1.3,1.9,.,.,.
N#C/C(=N\Nc1ccc(S(=O)(=O)N2CCCCCC2)cc1)C(N)=S,2.0,3.4,-1.1,-6.6,.,.
COc1ccc(CNC(=O)C2(c3ccc(Cl)cc3)CC2)cc1,1.6,10.4,14.0*,-10.1,-6.5,0.9
COC(=O)[C@@H](NC(=O)Nc1ccc2c(c1)OCCO2)C(C)C,-0.8,2.2,10.0*,-3.9,0.2,0.2
Cc1cccc(Nc2nnc(SCC(=O)Nc3ccc(C(=O)O)cc3)s2)c1,2.4,0.2,9.8*,-1.2,-4.4,-4.0
O=C(c1ccc(CS(=O)Cc2ccc(Cl)cc2)o1)N1CCN(c2ccc(F)cc2)CC1 (stereo unspecified),1.3,-4.5,9.5*,-0.6,-2.2,-1.8
Cc1ccc(S(=O)(=O)/N=C2/NC(=O)/C(=C\c3ccccc3)S2)cc1,3.6,-5.0,-0.5,-5.5,.,.
COc1ccccc1CNC(=O)CCc1ccccc1,1.6,-0.5,10.3*,-2.3,3.8,0.4
CCOC(=O)c1[nH]c(C)c(C(=O)OCC)c1C,-0.9,-0.8,0.0,-3.0,.,.
CCCc1nc2c(=O)n(C)c(=O)nc-2n(C)n1,1.2,-5.5,55.3*,2.4,43.4*,3.5
O=C(O)C1C2C=CC(C2)C1C(=O)NCc1ccc(Cl)c(Cl)c1 (stereo unspecified),-0.3,2.9,1.2,-3.6,.,.
CCCCc1c(-c2ccccc2OC)ncn1C(C)c1ccc(Cl)cc1 (stereo unspecified),0.1,-3.2,-2.4,.,.,.
Cc1ccc2nc(NC(=O)CN3C(=O)NC4(CCCCC4)C3=O)sc2c1,0.2,-0.4,11.9*,3.5,0.1,0.9
O=C(COC(=O)c1n[nH]c2ccccc12)Nc1ccc(S(=O)(=O)N2CCCC2)cc1,-1.6,5.2,10.5*,-4.0,2.4,-0.8
Cc1ccccc1S(=O)(=O)Cc1ccc(C(=O)NC(C)c2ccc3c(c2)OCCO3)o1 (stereo unspecified),0.4,1.9,7.0,-2.8,.,.
C=C1c2cccc(O)c2C(O)=C2C(=O)[C@]3(O)C(O)=C(C(N)=O)C(=O)[C@@H](N(C)C)[C@@H]3[C@@H](O)[C@H]12,1.9,-33.0,15.3*,-4.1,-159.7,-188.1
CC[C@]12c3[nH]c4ccc(Cl)cc4c3CCN1C(=O)[C@@H](CC(=O)NCCN1CCOCC1)C[C@@H]2C(=O)N1CCN(C(=O)c2ccco2)CC1,1.0,9.9,12.6*,2.9,-7.6,-1.9
CC(=O)Nc1cc(S(=O)(=O)Nc2ccccc2C)c(C)cc1C,-1.0,6.0,9.8*,-14.1,-1.6,2.6
O=C1CSc2ccccc2N1,-0.4,5.4,10.7*,-0.8,-1.2,-0.8
O=C(COc1ccccc1)N1CCN(C(=O)c2cccs2)CC1,-1.4,2.9,3.2,-8.8,.,.
Cc1cc(C(=O)NCc2cccs2)ccc1[N+](=O)[O-],-1.1,0.8,1.0,-3.5,.,.
CCN(CC)S(=O)(=O)c1ccc(C(C)NCC(=O)Nc2ccccc2C(=O)NC2CC2)cc1 (stereo unspecified),-0.1,-4.5,10.2*,-4.7,-0.5,-0.9
SMILES,MsrA inh,PLCb3 inh,PLCg1 inh,MsrA act,PLCgamma1 ctr,PLCbeta3 conf
C[C@H](O)[C@@H]1CN2CCc3c([nH]c4c(-c5ccccc5)cccc34)[C@@H]2C[C@@H]1N(C)C(=O)NC1CCCCC1,-0.7,-93.1,-72.2,.,.,.
COCCn1c(=NC(=O)c2cc(Cl)sc2Cl)sc2cc(S(N)(=O)=O)ccc21,0.3,-20.9,-23.5,-5.6,.,.
Cc1ccc2c(c1)-n1c(nc3ccc(C)cc3c1=O)C(Cc1ccc(O)cc1)NC2=O (stereo unspecified),0.8,-0.1,4.7,.,.,.
NC(=O)CC(NC(=O)Cc1cccc2ccccc12)c1ccc(N2CCCCCC2)c([N+](=O)[O-])c1 (stereo unspecified),1.2,13.2*,13.5*,-3.0,10.1*,-3.2
COC(=O)C1=C(C)N(Cc2ccccc2)C(=S)N[C@H]1c1ccc(Br)cc1,0.4,-2.6,1.4,-0.4,.,.
COc1ccc(C(=O)Nc2ccccc2C(=O)N2CCOCC2)cc1OC,1.0,7.2,9.8*,1.1,-6.0,-1.4
O=S(=O)(N[C@H]1CCCC[C@@H]1N1CCOCC1)c1ccc(Cl)cc1,.,0.5,3.4,.,.,.
COc1ccccc1/C=C(/C(=O)OCC(=O)NCc1ccccc1)c1ccccc1,1.5,12.1*,12.7*,-1.7,-1.2,-1.5
Cn1c(SC/C=C/c2ccccc2)nnc1-c1cccnc1,.,8.9,11.7*,.,1.0,1.1
O=C(Nc1ccc2nc(-c3cccs3)[nH]c2c1)c1cccs1,2.2,-120.6,-98.9,-2.3,.,.
COc1ccc(OCc2nnc(SCC(=O)N3c4ccccc4Sc4ccc(Cl)cc43)o2)cc1,-0.3,0.0,9.6*,-2.3,8.8,4.1
COCC(=O)N[C@H]1C[C@@H]2O[C@@H](CO)CC[C@@H]2O[C@@H]1CCc1ccc(-c2ccccc2)cc1,.,-0.8,1.6,.,.,.
O=C(Nc1ccc(Cl)cc1)Nc1ccc(Cl)c(Cl)c1,1.1,0.2,-1.2,.,.,.
COC(=O)/C(=C/c1c[nH]c2ccccc12)NC(C)=O,3.7,1.0,4.4,-5.5,.,.
O=C(Nc1ccc(F)cc1)OCc1cn(Cc2ccccc2F)nn1,.,1.3,2.3,.,.,.
COC(=O)[C@H](C)NC(=O)/C=C/c1ccc(OC)cc1,2.8,10.3,9.8*,-2.7,6.9,3.2
CC(C(=O)N=Nc1c(O)[nH]c2ccccc12)n1cnc2ccccc2c1=O (stereo unspecified),3.6,15.7*,10.4*,-4.7,-1.1,0.6

# High-throughput results deposited in PubChem BioAssay by The Scripps Research Institute Molecular Screening Center.
